Laboratory results reported in PubChem BioAssay (NCATS).
Records with an inconclusive call do not appear. A call without a number means that no potency is given here. Calls of active or inactive are those of the source. Unless noted, calls follow the shape of the dose curve; as a rule, active = well fitted curve in the direction sought with a large enough effect; inconclusive = small, poorly fitted or top-dose-only effect, or another doubt; inactive = no such curve, though single readings can be large; an effect the other way counts as inactive or inconclusive.

Columns and labels:
[1] = target: Alpha-galactosidase A (Homo sapiens) (UniProt P06280); assay: Counterscreen for Glucocerebrosidase Inhibitors: qHTS Assay for Human alpha-Galactosidase at pH 4.5 (AID 992)
How it was run: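 Fluorogenic 1536-well qHTS at pH 4.5 (citrate, Tween-20): 2 nM enzyme, 80 uM 4-MU-alpha-galactoside, 20 min room temperature, NaOH/glycine stop. Titration 0.7 nM to 77 uM, data normalized to no-enzyme and full-activity controls, Hill-fitted AC50.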

[2] = target: alpha-glucosidase (Oryza sativa, rice) (UniProt Q653V4); assay: Counterscreen for Glucocerebrosidase Inhibitors: qHTS Assay for Rice alpha-Glucosidase at pH 5.0 (AID 997)
How it was run: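 Endpoint fluorogenic assay at pH 5.0: compounds (0.7 nM to 77 uM) titrated against 4 nM rice enzyme and 400 uM 4-MU-alpha-glucoside for 20 min at room temperature; NaOH/glycine stop, read ex 365/em 440 nm, Hill-fitted AC50.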

[3] = qHTS Assay for Lipid Storage Modulators (AID 1519; calls by dose curve); conditions: Drosophila S3 cells, BODIPY lipid droplet/cell ratio, laser cytometry, cells loaded with oleic acid
How it was run: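 Cells seeded at 5,000 per well were treated with compounds over a concentration series and loaded with oleic acid (400 uM, as added). Lipid droplet fluorescence (488 nm excitation, 500-530 nm channel) was read by laser-scanning cytometry and normalized to 20 uM Triacsin C.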

[4] = target: DNA repair nuclease/redox regulator APEX1 (Homo sapiens) (UniProt P27695); assay: qHTS Validation Assay for Inhibitors of the Human Apurinic/apyrimidinic Endonuclease 1 (APE1) (AID 1705;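 also: TAMRA fluorescence gain over two minutes as APE1 cuts a quenched THF abasic duplex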)
How it was run: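 Human APE1 was preincubated with compound for 15 min at room temperature, then 50 nM (final) THF-abasic double-stranded DNA substrate bearing 5'-TAMRA and 3'-BHQ-2 was added. Incision-driven fluorescence rise (ex 525/em 598 nm) was read kinetically.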

[5] = Counterscreen for APE1 Inhibitors: Fluorescent Dye Displacement Validation Assay (AID 1707)
How it was run: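 Counterscreen flags promiscuous DNA binders: compounds displacing ThO from duplex DNA (abasic THF site, 50 nM) reduce 540 nm emission (480 nm excitation). ThO 250 nM final; Tris-HCl pH 7.5 with NaCl, MgCl2 and Tween-20.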

[6] = target: Endonuclease 4 (Escherichia coli (strain K12)) (UniProt P0A6C1); assay: Counterscreen for APE1 Inhibitors: qHTS Validation Assay for Inhibitors of Endonuclease IV (AID 1708)
How it was run: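 Read-out: fluorescence rise (ex 525/em 598 nm) from incision of a TAMRA/BHQ-2 double-stranded THF abasic-site substrate (50 nM), measured kinetically; third-minus-first read difference gave reaction progress. Enzyme 2 nM.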

[7] = Validation of Assay for Modulators of Lamin A Splicing (AID 1459; active = well fitted curve in the direction sought with a large enough effect in the signal ratio; the % refers to the signal ratio;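 also: cells exposed to compound for two days before reading; ratio rise marks activators and ratio drop marks inhibitors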)
How it was run: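 S3 HeLa cells stably expressing a lamin A-EGFP splicing minigene and DsRed2 were seeded at 600 cells/well in Opti-MEM with 2% FBS, pin-dosed, and incubated 48 hrs at 37 °C, 5% CO2. Laser-scanning cytometry (488 nm) gave GFP/RFP total intensity ratio.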

[8] = qHTS for differential inhibitors of proliferation of Plasmodium falciparum line 7G8 (AID 1815);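 also: parasite growth measured after three days of incubation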
[9] = qHTS for differential inhibitors of proliferation of Plasmodium falciparum line GB4 (AID 1816); conditions: Potency: Plasmodium falciparum GB4 proliferation inhibition;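 also: parasite growth measured after 72 h incubation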
[10] = qHTS for differential inhibitors of proliferation of Plasmodium falciparum line 3D7 (AID 1876);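 also: parasite growth measured after three days of culture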
[11] = Cell Viability - LYMP2-010 (AID 981); also: nearly all actives have a fitted effect of over 55% in size; also: potency is read from the fitted curve at half-maximal effect
How it was run: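 This 24 hr viability screen uses LYMP2-010 lymphoblastoid cells, quantifies ATP via luciferase luminescence, and derives AC50 from Hill fits of qHTS concentration-response data.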

[12] = Cell Viability - LYMP2-012 (AID 982);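 also: cellular ATP by luciferase luminescence where a drop means cytotoxicity; cells exposed to compound for one day before reading; nearly all actives have a fitted effect of over 55% in size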; also: potency is read from the fitted curve at half-maximal effect
[13] = Cell Viability - LYMP2-014 (AID 983);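 also: cells exposed to compound for 24 h at 37 °C; nearly all actives have a fitted effect of over 50% in size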
How it was run: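 Quantitative HTS in lymphoblastoid cells: 24 hr compound exposure, then CellTiter-Glo ATP luminescence. Positive control was tetraoctylammonium bromide, 6.4pM to 92 uM.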

[14] = Cell Viability - LYMP2-016 (AID 984); also: nearly all actives have a fitted effect of over 55% in size; also: potency is read from the fitted curve at half-maximal effect
How it was run: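 Human lymphoblastoid cells (LYMP2-016), 2500/well in complete medium, preincubated 5 hr at 37 C, then compound-treated 24 hr at 37 C. Intracellular ATP read by CellTiter-Glo luminescence after 30 min at room temperature; AC50 from Hill-equation concentration-response fits.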

[15] = Cell Viability - LYMP2-018 (AID 985); also: nearly all actives have a fitted effect of over 50% in size; also: potency is read from the fitted curve at half-maximal effect
How it was run: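 In this qHTS viability assay, cells are treated for 24 hr and cellular ATP is quantified by luciferase-based luminescence, with tetraoctylammonium bromide as positive control.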

[16] = Cell Viability - LYMP2-020 (AID 986);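 also: cells exposed to compound for 24 h at 37 °C; nearly all actives have a fitted effect of over 55% in size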; also: potency is read from the fitted curve at half-maximal effect
How it was run: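 Cells at 2500 per well receive a 24 hr compound exposure at 37 C. Viability is measured as ATP-dependent luciferase luminescence, with AC50 modeled from qHTS concentration-response curves.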

[17] = Cell Viability - LYMP2-022 (AID 987); also: nearly all actives have a fitted effect of over 55% in size; also: potency is read from the fitted curve at half-maximal effect
How it was run: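 In this qHTS cytotoxicity screen, compound titrations were incubated 24 hr at 37 C with human lymphoblastoid cells in complete medium. Luciferase-based ATP luminescence provided the viability signal.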

[18] = Cell Viability - LYMP2-024 (AID 988); also: nearly all actives have a fitted effect of over 60% in size; also: potency is read from the fitted curve at half-maximal effect
How it was run: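 Cells at 2500 per well received compound for 24 hr after a 5 hr settling period. Viability was scored by CellTiter-Glo luminescence, with AC50 from Hill fits.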

[19] = Cell Viability - LYMP1-002 - Assay at 24 hr (AID 993); also: potency is read from the fitted curve at half-maximal effect
How it was run: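 Viability was judged from intracellular ATP using a luciferase read-out, following a 24-hour compound incubation at 37 C of lymphoblastoid cells seeded at 2500 per well. Concentration-response data were fitted to the Hill equation for AC50.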

[20] = Cell Viability - LYMP1-002 - Assay at 40 hr (AID 994); also: nearly all actives have a fitted effect of over 60% in size; also: potency is read from the fitted curve at half-maximal effect
How it was run: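 Concentration-dependent ATP loss after 40 hr treatment at 37 C defined toxicity; AC50 values were obtained by fitting the standard Hill equation.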

[21] = measured here: cell count channel max response
[22] = measured here: lipid channel max response

Sequence of DNA repair nuclease/redox regulator APEX1 (Homo sapiens) (P27695 whole entry, looked up): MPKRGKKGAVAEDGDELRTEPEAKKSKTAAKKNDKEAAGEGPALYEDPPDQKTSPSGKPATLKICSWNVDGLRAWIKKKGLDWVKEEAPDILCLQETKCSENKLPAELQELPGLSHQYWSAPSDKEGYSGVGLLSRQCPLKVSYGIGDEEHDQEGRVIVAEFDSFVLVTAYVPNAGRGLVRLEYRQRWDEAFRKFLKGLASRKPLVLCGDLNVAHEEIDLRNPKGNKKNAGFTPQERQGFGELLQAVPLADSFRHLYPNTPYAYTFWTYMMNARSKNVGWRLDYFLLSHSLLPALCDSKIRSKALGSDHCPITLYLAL
Sequence of Alpha-galactosidase A (Homo sapiens) (P06280 whole entry, looked up): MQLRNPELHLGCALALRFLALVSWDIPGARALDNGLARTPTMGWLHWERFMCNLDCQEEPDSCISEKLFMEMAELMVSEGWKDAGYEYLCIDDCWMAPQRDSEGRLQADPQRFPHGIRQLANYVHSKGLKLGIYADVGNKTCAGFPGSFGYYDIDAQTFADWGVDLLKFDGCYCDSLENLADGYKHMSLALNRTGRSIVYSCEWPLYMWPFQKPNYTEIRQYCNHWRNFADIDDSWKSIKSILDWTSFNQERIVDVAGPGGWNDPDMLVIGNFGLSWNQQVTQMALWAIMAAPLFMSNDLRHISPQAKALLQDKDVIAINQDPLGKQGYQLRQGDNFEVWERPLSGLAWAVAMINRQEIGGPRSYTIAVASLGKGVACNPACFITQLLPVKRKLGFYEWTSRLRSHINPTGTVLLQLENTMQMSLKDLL

For C[C@@](Cc1ccc(O)c(O)c1)(NN)C(=O)O, the outcome [1] was “inactive”, the outcome [2] was “inactive” and the activity change, negative = inhibition ([3]; at 57.5 µM (top of the series)) was -0.657% (inactive). For the same compound, the max response [3, 21] was -17.5%, the max response [3, 22] was -16% and the outcome [4] was “inactive”. The outcome [5] was “inactive” and the outcome [6] was “inactive”.

For CC[C@H]1OC(=O)[C@H](C)[C@@H](O[C@H]2C[C@@](C)(OC)[C@@H](O)[C@H](C)O2)C(C)[C@@H](O[C@@H]2O[C@H](C)C[C@H](N(C)C)[C@@H]2O)[C@](C)(OC)C[C@@H](C)C(=O)[C@H](C)[C@@H](O)[C@]1(C)O (some centres undefined), the activity change, negative = inhibition ([3]; at 57.5 µM (top of the series)) was 7.44% (inactive), the max response [3, 21] was 9.53% and the max response [3, 22] was 18.8%.

For CN1C(=O)OC(C)(C)C1=O, the activity change, negative = inhibition ([3]; at 25.7 µM (top of the series)) was 0.553% (inactive), the max response [3, 21] was 9.38% and the max response [3, 22] was 10.6%.

For O=c1[nH]c(=O)n([C@H]2C[C@H](O)[C@@H](CO)O2)cc1/C=C/Br, the outcome [7] was “inactive”, the outcome [4] was “inactive” and the outcome [5] was “inactive”. The outcome [6] was “inactive”, the Potency [8] was “inactive” and the Potency [9] was “inactive”. For the same compound, the outcome [10] was “inactive”.

With CC1=CC(=O)NS(=O)(=O)O1 the Potency [11] was “inactive”, the Potency [12] was “inactive” and the Potency [13] was “inactive”. The Potency [14] was “inactive”, the Potency [15] was “inactive” and the Potency [16] was “inactive”. The Potency [17] was “inactive”, the Potency [18] was “inactive” and the Potency [19] was “inactive”. The Potency [20] was “inactive”.

In the case of Nc1nccs1, the Potency [11] is reported as “inactive”, the Potency [12] is reported as “inactive” and the Potency [13] is reported as “inactive”. The Potency [14] was “inactive”, the Potency [15] was “inactive” and the Potency [16] was “inactive”. The Potency [17] was “inactive”, the Potency [18] was “inactive” and the Potency [19] was “inactive”. For the same compound, the Potency [20] was “inactive”, the activity change, negative = inhibition ([3]; at 57.5 µM (top of the series)) was 6.96% (inactive) and the max response [3, 21] was -1.03%. For the same compound, the max response [3, 22] was 14.6%.

In the case of Cc1ncc[nH]1, the Potency [11] is reported as “inactive”, the Potency [12] is reported as “inactive” and the Potency [13] is reported as “inactive”. For the same compound, the Potency [14] was “inactive”, the Potency [15] was “inactive” and the Potency [16] was “inactive”. The Potency [17] was “inactive”, the Potency [18] was “inactive” and the Potency [19] was “inactive”. For the same compound, the Potency [20] was “inactive”.

With COC(=O)c1ccccc1O the Potency [11] was “inactive”, the Potency [12] was “inactive” and the Potency [13] was “inactive”. For the same compound, the Potency [14] was “inactive”, the Potency [15] was “inactive” and the Potency [16] was “inactive”. For the same compound, the Potency [17] was “inactive”, the Potency [18] was “inactive” and the Potency [19] was “inactive”. The Potency [20] was “inactive”.

In the case of Cc1ccc(S(=O)(=O)O)cc1C, the Potency [11] is reported as “inactive”, the Potency [12] is reported as “inactive” and the Potency [13] is reported as “inactive”. The Potency [14] was “inactive”, the Potency [15] was “inactive” and the Potency [16] was “inactive”. For the same compound, the Potency [17] was “inactive”, the Potency [18] was “inactive” and the Potency [19] was “inactive”. For the same compound, the Potency [20] was “inactive”.

In the case of CC(C)(C)CC(C)(C)c1ccc(OCCO)cc1, the Potency [11] is reported as “inactive”, the Potency [12] is reported as “inactive” and the Potency [13] is reported as “inactive”. The Potency [14] was “inactive”, the Potency [15] was “inactive” and the Potency [16] was “inactive”. For the same compound, the Potency [17] was “inactive”, the Potency [18] was “inactive” and the Potency [19] was “inactive”. The Potency [20] was “inactive”.

For C[C@H]1O[C@@H](O[C@H]2[C@@H](O)C[C@H](O[C@H]3[C@@H](O)C[C@H](O[C@H]4CC[C@@]5(C)[C@H](CC[C@@H]6[C@@H]5C[C@@H](O)[C@]5(C)[C@@H](C7=CC(=O)OC7)CC[C@]65O)C4)O[C@@H]3C)O[C@@H]2C)C[C@H](O)[C@@H]1O, the Potency [11] was 0.251 µM (active), the Potency [15] was 0.158 µM (active) and the Potency [17] was 0.251 µM (active). The Potency [18] was 0.158 µM (active), the Potency [19] was 0.158 µM (active) and the Potency [20] was 0.158 µM (active).

For NCCN, the Potency [11] was “inactive”, the Potency [12] was “inactive” and the Potency [13] was “inactive”. For the same compound, the Potency [14] was “inactive”, the Potency [15] was “inactive” and the Potency [16] was “inactive”. For the same compound, the Potency [17] was “inactive”, the Potency [18] was “inactive” and the Potency [19] was “inactive”. The Potency [20] was “inactive”.

In the case of O=c1n(CC2CO2)c(=O)n(CC2CO2)c(=O)n1CC1CO1 (centres undefined), the Potency [11] is reported as 25.1 µM (active), the Potency [12] is reported as 25.1 µM (active) and the Potency [14] is reported as 31.6 µM (active). For the same compound, the Potency [15] was 15.8 µM (active), the Potency [16] was 25.1 µM (active) and the Potency [17] was 31.6 µM (active). For the same compound, the Potency [18] was 39.8 µM (active), the Potency [19] was 39.8 µM (active) and the Potency [20] was 7.94 µM (active).

In the case of CCOC(C)OCC, the Potency [11] is reported as “inactive”, the Potency [12] is reported as “inactive” and the Potency [13] is reported as “inactive”. For the same compound, the Potency [14] was “inactive”, the Potency [15] was “inactive” and the Potency [16] was “inactive”. For the same compound, the Potency [17] was “inactive”, the Potency [18] was “inactive” and the Potency [19] was “inactive”. The Potency [20] was “inactive”.
